Test results published in PubChem BioAssay AID1159580 (chemical genetic matrix, 2015).
Values joined by “and” are separate entries in the source; they are usually repeats but may differ in a detail not shown here. Equal entries are not always repeated. Among all 5,500 compounds or so, about 2,000 (36%) were called active. About 18% were inconclusive and are not listed. No stated cut-off is given here; in the data, active means normalized growth mostly below about 0.91 (no sharp cut-off); inconclusive means no clear call, values can overlap the other calls; inactive means mostly above about 0.92. Some of the results follow.

Experiment: chemical genetic growth profiling, strain panel (AID 1159580);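 further: tested at 20 µM; growth read once vehicle control cultures reached saturation at 30 °C; 1 = growth at the plate median or of vehicle wells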
Conditions: S. cerevisiae deletion strains, growth OD
[1] = locus YAL040C, strain CLN3, stronger effect = lower value
[2] = locus YCL061C, strain MRC1 (second series), stronger effect = lower value
[3] = locus YDR150W, strain NUM1, stronger effect = lower value
[4] = locus YDR363W, strain ESC2, stronger effect = lower value
[5] = locus YER002W, strain NOP16, stronger effect = lower value
[6] = locus YGR078C, strain PAC10, stronger effect = lower value
[7] = locus YMR307W, strain GAS1, stronger effect = lower value
[8] = locus YNL175C, strain NOP13, stronger effect = lower value
[9] = locus YNL197C, strain WHI3, stronger effect = lower value
[10] = locus YNL224C, strain SQS1, stronger effect = lower value
[11] = locus YNL322C, strain KRE1, stronger effect = lower value
[12] = locus YOR083W, strain WHI5 (second series), stronger effect = lower value
[13] = locus YAL013W, strain DEP1, stronger effect = lower value
[14] = locus YBR229C, strain ROT2, stronger effect = lower value
[15] = locus YDL101C, strain DUN1, stronger effect = lower value
[16] = locus YDL134C, strain PPH21, stronger effect = lower value
[17] = locus YEL061C, strain CIN8, stronger effect = lower value
[18] = locus YHR030C, strain SLT2, stronger effect = lower value
[19] = locus YJR043C, strain POL32, stronger effect = lower value
[20] = locus YJR075W, strain HOC1, stronger effect = lower value
[21] = locus YKL190W, strain CNB1, stronger effect = lower value
[22] = locus YLR039C, strain RIC1, stronger effect = lower value
[23] = locus YLR262C, strain YPT6, stronger effect = lower value
[24] = locus YMR263W, strain SAP30, stronger effect = lower value
[25] = locus YNL153C, strain GIM3, stronger effect = lower value

Measured: normalized growth

CCC1(O)CC2CN(CCc3c([nH]c4ccccc34)[C@@](C(=O)OC)(c3cc4c(cc3OC)N(C=O)C3[C@]45CCN4CC=C[C@@](CC)([C@@H](OC(C)=O)[C@]3(O)C(=O)OC)[C@H]45)C2)C1 (some centres not stated)
inactive: [1] 0.979 | [2] 0.991 | [3] 0.999 | [4] 0.986 | [5] 1 | [6] 0.999 | locus YGR229C, strain SMI1, stronger effect = lower value 0.983 | [7] 0.99 | [8] 1.01 | [9] 0.983 | [10] 1 | [11] 0.957 | [12] 0.99

NC(CSCSCC(N)C(=O)O)C(=O)O (configuration not stated)
inactive: [13] 1.01 | locus YBR021W, strain FUR4, stronger effect = lower value 1.01 | [14] 0.998 | locus YCL029C, strain bik1, stronger effect = lower value 0.989 | locus YDL035C, strain GPR1, stronger effect = lower value 1.02 | locus YDL074C, strain BRE1, stronger effect = lower value 1.05 | [15] 1 | [16] 0.988 | locus YDL185W, strain tfp1, stronger effect = lower value 1.01 | locus YDL192W, strain arf1, stronger effect = lower value 0.977 | locus YDR101C, strain arx1, stronger effect = lower value 0.999 | locus YDR162C, strain NBP2, stronger effect = lower value 1.02 | locus YDR318W, strain mcm21, stronger effect = lower value 0.981 | locus YDR388W, stronger effect = lower value 0.986 | locus YDR502C, strain sam2, stronger effect = lower value 1 | [17] 1.02 | locus YER110C, stronger effect = lower value 0.987 | locus YER155C, strain BEM2, stronger effect = lower value 1.01 | locus YER167W, strain BCK2, stronger effect = lower value 1 | locus YGL078C, strain dbp3, stronger effect = lower value 1.01 | locus YGL086W, strain mad1, stronger effect = lower value 1 | locus YGL248W, strain PDE1, stronger effect = lower value 0.997 | locus YGR135W, strain pre9, stronger effect = lower value 0.99 | locus YGR252W, strain gcn5, stronger effect = lower value 1.11 | [18] 1.01 and 1.04 | locus YHR079C, strain IRE1 (second series), stronger effect = lower value 0.987 | locus YHR079C, strain IRE1, stronger effect = lower value 1.04 | locus YHR094C, strain hxt1, stronger effect = lower value 0.985 | locus YHR129C, strain ARP1, stronger effect = lower value 0.995 | locus YHR200W, strain rpn10, stronger effect = lower value 0.997 | locus YIL066C, strain RNR3, stronger effect = lower value 1.01 | locus YIL073C, strain SPO22, stronger effect = lower value 1.06 | locus YIL125W, strain kgd1, stronger effect = lower value 1.01 | locus YIR030C, strain dcg1, stronger effect = lower value 0.999 | locus YJL095W, strain BCK1, stronger effect = lower value 1.01 and 1.02 | locus YJL134W, strain LCB3, stronger effect = lower value 1.01 | locus YJL168C, strain set2, stronger effect = lower value 0.982 | locus YJL187C, strain SWE1 (second series), stronger effect = lower value 1.01 | [19] 1.01 | locus YJR066W, strain TOR1, stronger effect = lower value 0.979 | [20] 1.01 | locus YKL009W, strain mrt4, stronger effect = lower value 1.01 | locus YKL068W, stronger effect = lower value 1 | locus YKL085W, strain MDH1 (second series), stronger effect = lower value 0.998 | locus YKL085W, strain MDH1, stronger effect = lower value 0.998 | [21] 1.01 | locus YKR001C, strain vps1, stronger effect = lower value 1.02 | [22] 1.1 | locus YLR058C, strain SHM2, stronger effect = lower value 1 | locus YLR102C, strain apc9, stronger effect = lower value 0.979 | locus YLR113W, strain HOG1, stronger effect = lower value 1.04 | [23] 1.12 | locus YLR268W, strain sec22, stronger effect = lower value 1.02 | locus YLR330W, strain CHS5, stronger effect = lower value 1.01 | locus YLR342W, strain FKS1 (second series), stronger effect = lower value 1.02 | locus YLR371W, strain rom2, stronger effect = lower value 0.977 | locus YLR418C, strain cdc73, stronger effect = lower value 1.01 | locus YML016C, strain PPZ1, stronger effect = lower value 1 | locus YML032C, strain rad52, stronger effect = lower value 0.992 | locus YML124C, strain tub3, stronger effect = lower value 0.99 | locus YMR078C, strain ctf18, stronger effect = lower value 0.988 | locus YMR223W, strain ubp8, stronger effect = lower value 0.994 | [24] 1.01 | [7] 1.02 | locus YNL067W, strain RPL9B, stronger effect = lower value 1 | [25] 1 | locus YNL183C, strain NPR1, stronger effect = lower value 0.983 | locus YNL233W, strain BNI4, stronger effect = lower value 1.02 | locus YNL250W, strain rad50, stronger effect = lower value 1.02 | locus YNL271C, strain bni1, stronger effect = lower value 1.01 | locus YNL298W, strain CLA4, stronger effect = lower value 1 | locus YNL307C, strain MCK1, stronger effect = lower value 0.987 | locus YNR052C, strain pop2, stronger effect = lower value 0.999 | locus YOL012C, strain htz1 0.928 | locus YOL147C, strain pex11, stronger effect = lower value 0.991 | locus YOR061W, strain CKA2, stronger effect = lower value 1.01 | locus YOR069W, strain VPS5, stronger effect = lower value 1.01 | locus YOR136W, strain idh2, stronger effect = lower value 0.996 | locus YOR144C, strain elg1, stronger effect = lower value 0.984 | locus YOR184W, strain ser1, stronger effect = lower value 0.995 | locus YOR231W, strain MKK1, stronger effect = lower value 1.04 | locus YOR316C, strain cot1, stronger effect = lower value 0.98 | locus YPL256C, strain CLN2, stronger effect = lower value 1.02 | locus YPR119W, strain clb2, stronger effect = lower value 0.987 | locus YPR141C, strain kar3, stronger effect = lower value 0.997 | locus YPR163C, strain tif3, stronger effect = lower value 0.999 | locus YPR167C, strain met16, stronger effect = lower value 0.988 | strain wtn01, stronger effect = lower value 1.04

FC(F)(F)c1cc(CO[C@H]2CCCN[C@H]2c2ccccc2)cc(C(F)(F)F)c1
inactive: [13] 0.988 | [1] 0.998 | [2] 0.975 | [4] 0.96 | [5] 1.04 | [24] 0.999 | [7] 0.964 | locus YNL128W, strain TEP1, stronger effect = lower value 1.05 | [25] 0.823 | [8] 1.04 | [9] 1.07 | [10] 1.03 | [12] 0.913

Cn1c2c(c3c1CCCC3)CCCC2
active: [25] 0.873
inactive: [13] 0.995 | [14] 1.03 | locus YCL061C, strain MRC1, stronger effect = lower value 1.01 | [15] 0.974 | [16] 1.02 | [3] 1.02 | [17] 0.988 | [6] 1.01 | [18] 1.01 | locus YHR087W, strain rtc3, stronger effect = lower value 0.992 | [19] 1.02 | [20] 1.02 | [21] 1.02 | [22] 0.925 | locus YLR058C, strain SHM2 (second series), stronger effect = lower value 1.02 | locus YLR085C, strain ARP6, stronger effect = lower value 1 | [23] 0.974 | locus YML094W, strain GIM5, stronger effect = lower value 0.972 | locus YMR219W, strain ESC1, stronger effect = lower value 1.02 | [24] 1 | locus YNL298W, strain CLA4 (second series), stronger effect = lower value 1.02 | [11] 1.01 | locus YNR030W, strain Alg12, stronger effect = lower value 1.03 | locus YOL006C, strain TOP1, stronger effect = lower value 1 | locus YPL055C, strain LGE1, stronger effect = lower value 1.08 | locus YPL241C, strain CIN2, stronger effect = lower value 1.01 | locus YPR135W, strain CTF4, stronger effect = lower value 1.06
